Among the test systems are DU-145 prostate; K-562 leukemia; MALME-3M melanoma; MDA-MB-231 breast; RXF 393 renal; SF-268 CNS; SF-295 CNS; SF-539 CNS; UACC-257 melanoma; M14 melanoma; HCT-15 colon; HT29 colon; SNB-75 CNS; U251 CNS; PC-3 prostate; SK-MEL-5 melanoma; UACC-62 melanoma; LOX IMVI melanoma; SK-MEL-28 melanoma.
Assay in all cases: NCI-60 one-dose screen, 48 h (100 = growth as untreated, 0 = no growth, -100 = all killed)
What all share (details): 10 µM unless noted

Each structure is given as a SMILES string. About 83,000 compounds went through this panel and 20% of them were active in at least one assay; those are over-represented in the sample as a whole.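 Values shown are percent growth following 48 h exposure of cells in 96-well plates to a single concentration of compound; below 10 was considered active.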 Unmarked numbers belong to inactive results. Calls of active or inactive are those of the source.

This is an account of results in PubChem BioAssay (NCI).

On to `CC1(C)NCCC[C@]2(C)[C@H]3C=CC4=C5C[C@](C)(CO)CC[C@]5(C)CC[C@@]4(C)[C@]3(C)CC[C@@H]12`, for which the growth in the experiment with DU-145 prostate is -89.5% [100 µM] (active); with K-562 leukemia, -25.4% [100 µM] (active); with MALME-3M melanoma, -82.6% [100 µM] (active); with MDA-MB-231 breast it was -94% [100 µM] (active); in the experiment on RXF 393 renal it was -70.4% [100 µM] (active); with SF-268 CNS, -69.9% [100 µM] (active). Besides, the growth in the experiment with SF-295 CNS was -90.1% [100 µM] (active); with SF-539 CNS, -93.3% [100 µM] (active); in the experiment with UACC-257 melanoma, -80.5% [100 µM] (active); in the experiment with M14 melanoma, -82.1% [100 µM] (active); in the experiment on HCT-15 colon, -89.3% [100 µM] (active); in the experiment on HT29 colon, -62.1% [100 µM] (active). The growth in the experiment on SNB-75 CNS is -97.7% [100 µM] (active); with U251 CNS, -59.7% [100 µM] (active); in the experiment on PC-3 prostate, -79.1% [100 µM] (active); in the experiment on SK-MEL-5 melanoma it was -91.5% [100 µM] (active); in the experiment with UACC-62 melanoma, -94.3% [100 µM] (active); in the experiment on LOX IMVI melanoma it was -91.5% [100 µM] (active). Also, the growth with SK-MEL-28 melanoma is -97.3% [100 µM] (active).

`Cc1ccc(NCCN2CCCCC2)c2c(=O)c3ccccc3sc12`: the growth in the experiment with DU-145 prostate is 36.7%; in the experiment on K-562 leukemia, 16.2%; in the experiment with MALME-3M melanoma it was 22.1%; in the experiment on MDA-MB-231 breast, 28.3%; with RXF 393 renal, -29.5% (active); in the experiment with SF-268 CNS, 45.7%. Besides, the growth in the experiment on SF-295 CNS was 39%; in the experiment with SF-539 CNS it was 32.3%; with UACC-257 melanoma, -43% (active); with M14 melanoma, -30% (active); with HCT-15 colon, 13.9%; with HT29 colon, 20.5%. For the same molecule, the growth in the experiment with SNB-75 CNS was 38.7%; in the experiment on U251 CNS, 21.1%; in the experiment on PC-3 prostate, 38.2%; in the experiment with SK-MEL-5 melanoma, -92.2% (active); with UACC-62 melanoma, -2.99% (active); in the experiment on LOX IMVI melanoma, -50.1% (active).

Take `COc1cc(-c2nc(SCCC(C)C)nc(Nc3ccccc3)c2C#N)cc(OC)c1OC`: the growth in the experiment on DU-145 prostate was 97.1%; with K-562 leukemia, 93.7%; with MALME-3M melanoma, 104%; with MDA-MB-231 breast, 59.8%; with RXF 393 renal, 114%; in the experiment with SF-268 CNS, 95.9%. The growth was 100% in the experiment on SF-295 CNS; 96.2% with SF-539 CNS; 107% in the experiment with UACC-257 melanoma; 100% in the experiment with M14 melanoma; 96.8% in the experiment on HCT-15 colon; 82.3% in the experiment with HT29 colon. For the same molecule, the growth with SNB-75 CNS is 66.8%; in the experiment on U251 CNS it was 85%; in the experiment with PC-3 prostate, 83.8%; in the experiment with SK-MEL-5 melanoma, 97.3%; in the experiment on UACC-62 melanoma, 71.8%; in the experiment with LOX IMVI melanoma, 99.4%. In addition, in the experiment on SK-MEL-28 melanoma, the growth was 103%.

With `NC1=NC(=O)NC1(c1ccccc1)c1ccccc1`, the growth in the experiment with DU-145 prostate is 99.5%; in the experiment on K-562 leukemia it was 89.5%; in the experiment with MALME-3M melanoma, 93.3%; in the experiment on MDA-MB-231 breast, 94%; in the experiment with RXF 393 renal it was 102%; with SF-268 CNS, 103%. Further, the growth with SF-295 CNS was 117%; with SF-539 CNS, 104%; in the experiment with UACC-257 melanoma, 103%; in the experiment with M14 melanoma, 98.6%; with HCT-15 colon it was 97.5%; with HT29 colon, 111%. Further, the growth in the experiment with SNB-75 CNS is 89.9%; in the experiment with U251 CNS it was 97.4%; with PC-3 prostate, 94.3%; in the experiment with SK-MEL-5 melanoma, 95.9%; in the experiment with UACC-62 melanoma, 101%; in the experiment with LOX IMVI melanoma, 91.3%. In the experiment with SK-MEL-28 melanoma, the growth was 109%.

As for `NNC(=O)c1ccc(C(=O)NN)cc1`, the growth in the experiment with DU-145 prostate is 109%; in the experiment on K-562 leukemia, 112%; in the experiment with MALME-3M melanoma, 98%; in the experiment with MDA-MB-231 breast it was 117%; with RXF 393 renal, 111%; in the experiment with SF-268 CNS it was 106%. For the same molecule, the growth was 106% with SF-295 CNS; 115% in the experiment with SF-539 CNS; 94.6% in the experiment with UACC-257 melanoma; 114% in the experiment on M14 melanoma; 112% in the experiment with HCT-15 colon; 97.9% with HT29 colon. The growth with SNB-75 CNS was 113%; in the experiment with U251 CNS, 93.2%; in the experiment with PC-3 prostate it was 114%; in the experiment on SK-MEL-5 melanoma, 108%; in the experiment with UACC-62 melanoma it was 97.6%; with LOX IMVI melanoma, 102%. Besides, the growth in the experiment on SK-MEL-28 melanoma is 114%.

Turning to `O=C(Nc1ccc(CN2CCOCC2)c(C(F)(F)F)c1)c1nc2ccc3[nH]ncc3c2c2c1CCCC2`, the growth was 104% with DU-145 prostate; 82.8% in the experiment on K-562 leukemia; 106% in the experiment on MALME-3M melanoma; 95.9% with MDA-MB-231 breast; 99.7% with RXF 393 renal; 103% in the experiment on SF-268 CNS. The growth in the experiment with SF-295 CNS was 97.7%; in the experiment with SF-539 CNS it was 99.1%; in the experiment with UACC-257 melanoma, 88.9%; in the experiment on M14 melanoma, 91.6%; in the experiment on HCT-15 colon it was 82.4%; in the experiment on HT29 colon, 74.8%. Besides, the growth in the experiment with SNB-75 CNS was 128%; in the experiment with U251 CNS, 92%; with PC-3 prostate it was 66.2%; in the experiment with SK-MEL-5 melanoma it was 102%; in the experiment on UACC-62 melanoma it was 79.2%; in the experiment with LOX IMVI melanoma, 90.5%. Further, in the experiment on SK-MEL-28 melanoma, the growth was 103%.

Consider `Cc1cccc(/C=C2\N=C(c3ccccc3)N(c3ccc(S(N)(=O)=O)cc3)C2=O)c1`, for which the growth with DU-145 prostate was 97%; with K-562 leukemia, 90.9%; in the experiment with MALME-3M melanoma it was 82.7%; in the experiment on MDA-MB-231 breast, 96.7%; in the experiment on RXF 393 renal, 102%; in the experiment on SF-268 CNS, 91.4%. Moreover, the growth in the experiment with SF-295 CNS is 86.5%; in the experiment with SF-539 CNS, 72.2%; in the experiment with UACC-257 melanoma, 94.4%; in the experiment with M14 melanoma, 107%; in the experiment with HCT-15 colon, 91.8%; in the experiment with HT29 colon it was 86.1%. For the same molecule, the growth in the experiment with SNB-75 CNS was 49.9%; in the experiment on U251 CNS it was 95.1%; in the experiment on PC-3 prostate, 92.9%; with SK-MEL-5 melanoma it was 88.5%; in the experiment on UACC-62 melanoma, 92.8%; with LOX IMVI melanoma, 99%. Also, the growth in the experiment with SK-MEL-28 melanoma was 101%.

On to `COc1ccc(/C=C/C(=C/c2c(O)[nH]c3cc(Br)ccc23)N=O)cc1`, for which the growth in the experiment on DU-145 prostate is 114%; in the experiment on K-562 leukemia, 89.1%; in the experiment with MALME-3M melanoma, 95.4%; in the experiment on MDA-MB-231 breast it was 101%; with RXF 393 renal, 130%; with SF-268 CNS, 107%. Also, the growth is 107% in the experiment with SF-295 CNS; 99.4% in the experiment with SF-539 CNS; 114% in the experiment with UACC-257 melanoma; 115% with M14 melanoma; 113% in the experiment with HCT-15 colon; 114% with HT29 colon. Besides, the growth with SNB-75 CNS is 113%; in the experiment with U251 CNS it was 105%; in the experiment on PC-3 prostate it was 104%; in the experiment with SK-MEL-5 melanoma, 103%; in the experiment with UACC-62 melanoma it was 102%; in the experiment on LOX IMVI melanoma it was 90.8%. Also, the growth in the experiment with SK-MEL-28 melanoma is 120%.
